An excerpt weighted towards active compounds, which were near 4% of everything screened.
Mtb betalactam: beta-lactam sensitization of Mtb H37Rv; M. tuberculosis H37Rv growth with meropenem, percent inhibition; inhibition, % at 25 µM; 330,000 tested, 0.27% active; AID 434955; call rule not given here;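 also: growth measured after seven days incubation then overnight dye step; 0% = bacteria only wells and 100% = bacteria with antibiotic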
Mtb FBA inh: inhibitors of M. tuberculosis fructose-bisphosphate aldolase. P9WQA3. purified M. tuberculosis FBA, fluorescence read-out. inhibition, % at 1 µM. 360,000 tested, 2.3% active. AID 588726;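 also: 0% = vehicle and 100% = reference inhibitor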
Rv3671c protease: inhibitors of M. tuberculosis serine protease Rv3671c. inhibition, % at 5.96 µM. 320,000 tested, 0.048% active; in the data active = inhibition above about 38%;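 also: extracellular domain of Rv3671c used as enzyme; 0% = enzyme with DMSO and 100% = no enzyme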
Target sequence (P9WHR9 whole entry, looked up, the tested form may be a part): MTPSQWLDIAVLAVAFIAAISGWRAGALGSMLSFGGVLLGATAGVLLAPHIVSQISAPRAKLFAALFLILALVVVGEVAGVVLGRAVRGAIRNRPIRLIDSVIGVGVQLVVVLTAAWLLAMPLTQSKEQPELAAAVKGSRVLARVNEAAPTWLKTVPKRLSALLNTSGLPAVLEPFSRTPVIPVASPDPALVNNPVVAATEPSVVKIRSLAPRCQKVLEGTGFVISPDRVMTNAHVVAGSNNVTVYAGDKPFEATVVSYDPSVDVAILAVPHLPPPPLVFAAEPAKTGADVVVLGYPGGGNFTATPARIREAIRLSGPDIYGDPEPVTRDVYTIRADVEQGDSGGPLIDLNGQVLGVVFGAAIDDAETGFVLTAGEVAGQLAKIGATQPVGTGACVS
Mtb UGM inh: inhibitors of M. tuberculosis UDP-galactopyranose mutase; purified UGM, fluorescence polarization probe displacement; inhibition, % at 10 µM; 320,000 tested, 0.06% active; AID 504406; in the data active = inhibition above about 10%, passing the limit was not always enough
RecA splice inh: blocks M. tuberculosis RecA intein splicing; P9WHJ3; cell-free RecA intein splicing, fluorescence; inhibition, % (no concentration beside the values); 290,000 tested, 0.75% active; AID 2221; in the data active = inhibition above about 30%;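 also: 0% = vehicle wells and 100% = reference inhibitor control wells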
GDH-TPI counter-1: counter-screen for M. tuberculosis FBA inhibitors: GDH-TPI coupled enzymes. AID 588335. inhibition, % at 4.8 µM. 360,000 tested, 1.2% active. GDH-TPI coupled enzyme counterscreen, NADH absorbance; in the data active = inhibition above about 30%;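 also: 0% = DMSO wells and 100% = wells lacking the enzyme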
Mtb FBA inh conf: Mtb FBA inhibition, confirmed | purified M. tuberculosis FBA, fluorescence read-out | 5,600 tested, 78% active | inhibition, % at 1 µM | shares compounds with Mtb FBA inh;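 also: 0% = vehicle wells and 100% = reference inhibitor wells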
GDH-TPI counter-2: counter-screen for M. tuberculosis FBA inhibitors: GDH-TPI coupled enzyme inhibition; 5,600 tested, 81% active; shares compounds with Mtb FBA inh; inhibition, % at 1 µM; GDH-TPI coupled enzyme counterscreen, fluorescence; in the data active = inhibition above about 10%
GDH-TPI DR: inhibits GDH-TPI coupling enzymes in dose response | 170 tested, 79% active | shares compounds with Mtb FBA inh | GDH-TPI coupled enzyme assay, fluorescence, artifact counterscreen | IC50, µM; call rule not given here
Starred values were filed as active, the others as inactive. Rule as the data show it, unless noted: active = inhibition above about 27%; inactive = the rest.

`COc1ccc(CN2C(=O)Cc3c2nc(N)c2c(N)nc(N4CCOCC4)c(C#N)c32)cc1` gave Mtb betalactam 4, Mtb FBA inh 41*, Rv3671c protease -13, Mtb UGM inh -2, RecA splice inh -45, GDH-TPI counter-1 6, Mtb FBA inh conf active and GDH-TPI counter-2 active.
Screening C=CCn1c(-c2cc3cccc(OC)c3o2)n[nH]c1=S returned Mtb betalactam -8, Mtb FBA inh 44*, Rv3671c protease 8, Mtb UGM inh 0, RecA splice inh 0, GDH-TPI counter-1 10, Mtb FBA inh conf 102* and GDH-TPI counter-2 72*.
For O=C(N/N=C/c1ccc2c(c1)OCO2)c1cccc2ccccc12 the results were Mtb betalactam -3, Mtb FBA inh 1, Rv3671c protease -15, Mtb UGM inh -2, RecA splice inh -5 and GDH-TPI counter-1 11.
For NC(=S)N/N=C/c1ccc(C(F)(F)F)cc1 the results were Mtb betalactam 85, Mtb FBA inh -2, Rv3671c protease 7, Mtb UGM inh 0, RecA splice inh -3 and GDH-TPI counter-1 18.
Cc1ccc(NS(=O)(=O)c2ccc(-c3csc(C)n3)s2)c(C)c1 was read as Mtb betalactam -8, Mtb FBA inh 0, Rv3671c protease -4, Mtb UGM inh 4 and GDH-TPI counter-1 1.
CCn1c(C)nc2cc(-c3nnc(-c4c(-c5ccccc5)noc4C)o3)ccc21 was read as Mtb betalactam 14, Mtb FBA inh 3, Rv3671c protease -30, Mtb UGM inh -1, RecA splice inh 4 and GDH-TPI counter-1 3.
`CCOC(=O)/C=C/[C@H]1CCc2cccc(Cl)c2O1` gave Mtb betalactam 22, Mtb FBA inh 67*, Rv3671c protease -3, Mtb UGM inh 2, GDH-TPI counter-1 -4, Mtb FBA inh conf 9 and GDH-TPI counter-2 7.
CCc1nc2ccc(C(=O)N3CCN(C(=O)c4ccco4)CC3)cn2c1N(CC)Cc1cccc(Br)c1 was read as Mtb FBA inh 0 and GDH-TPI counter-1 4.
Screening Cc1[nH][nH]c(=O)c1C(c1c(C)[nH][nH]c1=O)c1cn(C)c2ccccc12 returned Mtb FBA inh -21 and GDH-TPI counter-1 5.
Screening COc1ccc2oc(C(=O)OCC(=O)Nc3ccc(NC(C)=O)cc3)c(C)c2c1 returned Mtb betalactam -2, Mtb FBA inh 27*, Rv3671c protease -75, Mtb UGM inh 2, GDH-TPI counter-1 8, Mtb FBA inh conf 94* and GDH-TPI counter-2 80*.
For N#Cc1nc(-c2ccc(Cl)cc2)oc1NCCc1ccccn1 the results were Mtb betalactam -4, Mtb FBA inh 28*, Rv3671c protease -8, Mtb UGM inh 1, RecA splice inh 2, GDH-TPI counter-1 31*, Mtb FBA inh conf 88* and GDH-TPI counter-2 82*.
`CCNC(=O)C1(C)CCCN(C(=O)/C=C/c2ccccc2)C1` (stereo unspecified) gave Mtb FBA inh 2 and GDH-TPI counter-1 7.
Screening CC[n+]1ccc(/C=C2\Sc3ccccc3N2CCCS(=O)(=O)[O-])c2ccccc21 returned Mtb betalactam -1, Mtb FBA inh -3, Rv3671c protease 4, Mtb UGM inh -2, RecA splice inh -2 and GDH-TPI counter-1 -6.
CC/C(C)=N/N1C(=O)c2ccccc2NC1(C)CC (stereo unspecified) was read as Mtb betalactam -8, Mtb FBA inh 38*, Rv3671c protease 5, Mtb UGM inh 1, RecA splice inh -4, GDH-TPI counter-1 9, Mtb FBA inh conf 115* and GDH-TPI counter-2 127*.

Screens deposited in PubChem BioAssay by several laboratories.
